Test results from PubChem BioAssay (Tox21).
Where “and” joins values, the source holds several entries; their conditions need not be identical. Identical values can stand only once. Inconclusive results are not listed. Entries that show only a call come without a potency. The source holds several records for some structures; these can differ, active in one and inactive in another. Calls of active or inactive are those of the source. Calls follow the shape of the dose curve; as a rule, active = well fitted curve in the direction sought with a large enough effect in the repeat runs; inconclusive = weak or mixed curves; inactive = no such curve, though single readings can be large; an effect the other way counts as inactive or inconclusive. Starred links: 1 amine or outer side, 2 acyl side, 3 side chain; linkers in the order of their positions; H or OH if unused. Positions of bridges follow the written chain, without caps; N, C: chain ends. Non-standard residues stand in square brackets, D forms with d. Residues, ends and D or L forms follow the SMILES beside them. Chains are numbered I, II in the order given. Actinocin(9to1) = Cc1c2oc3c(C)ccc(C(=O)[*:1])c3nc-2c(C(=O)[*:2])c(N)c1=O; NMeV = CN[C@H](C(=O)O)C(C)C; Sar = CNCC(=O)O

Key:
[1] = Caspase-3/7 induction in HepG2 cells by small molecules, qHTS assay (AID 1346978); also: nearly all actives have a fitted effect of over 15% in size; also: potency is read from the fitted curve at half-maximal effect
Procedure, shortened: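 Caspase-3/7 induction was measured by Caspase-Glo 3/7 luminescence (30 min, room temperature) after a 17 hr compound exposure of wild-type HepG2 cells seeded at 2,000 per well and pre-incubated 5 hr.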

[2] = Caspase-3/7 induction in CHO-K1 cells by small molecules, qHTS cell viability counter screen (AID 1346979); also: nearly all actives have a fitted effect of over 35% in size; also: potency is read from the fitted curve at half-maximal effect
Procedure, shortened: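 To flag cytotoxic compounds, treated CHO-K1 wild-type cells were given CellTiter-Fluor at 16hr and read fluorescently after 1hr at 37C; the caspase-3/7 luminescence was measured in these same wells.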

[3] = Caspase-3/7 induction in CHO-K1 cells by small molecules, qHTS assay (AID 1346980); also: nearly all actives have a fitted effect of over 15% in size; also: potency is read from the fitted curve at half-maximal effect
Procedure, shortened: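 Luminescent Caspase-Glo 3/7 read (30min, room temperature) quantified apoptosis induction. Cells were wild-type CHO-K1, treated with compound for 17hr at 37 C and 5% CO2.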

[4] = Caspase-3/7 induction in HepG2 cells by small molecules, qHTS cell viability counter screen (AID 1346981); also: nearly all actives have a fitted effect of over 30% in size; also: potency is read from the fitted curve at half-maximal effect
Procedure, shortened: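 In this quantitative HTS counter screen, compounds delivered in DMSO were left on unmodified HepG2 cells for 16 hr at 37 C. Viability was then determined fluorometrically with CellTiter-Fluor, in parallel with caspase-3/7 induction in the same wells.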

[5] = target: Nuclear receptor subfamily 1 group I member 2 (Homo sapiens) (UniProt O75469); test: Human pregnane X receptor (PXR) small molecule agonists, qHTS assay (AID 1346982); also: nearly all actives have a fitted effect of over 35% in size; also: potency is read from the fitted curve at half-maximal effect
Procedure, shortened: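 Reporter HepG2 cells expressing PXR-Luc are cultured in charcoal-stripped FBS (5%), treated with compounds for 24 hr at 37 C, and assayed by ONE-Glo luminescence after 30 min at room temperature.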

[6] = target: Cytochrome P450 2D6 (Homo sapiens) (UniProt P10635); test: Cytochrome P450 Family 2 Subfamily D Member 6 (CYP2D6) small molecule antagonists: luciferase reporter qHTS assay (AID 1671196); also: nearly all actives have a fitted effect of over 50% in size; also: potency is read from the fitted curve at half-maximal effect
Procedure, shortened: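 Test chemicals meet CYP2D6 plus proluciferin substrate (10 min, RT); NADPH regenerating solution then drives turnover for 1 h. Detection reagent halts the reaction; luminescence measured after 20 min.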

[7] = target: Cytochrome P450 2C19 (Homo sapiens) (UniProt P33261); test: Cytochrome P450 Family 2 Subfamily C Member 19 (CYP2C19) small molecule antagonists: luciferase reporter qHTS assay (AID 1671197); also: nearly all actives have a fitted effect of over 65% in size; also: potency is read from the fitted curve at half-maximal effect
Procedure, shortened: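 Quantitative high-throughput screen of the Tox21 library using CYP2C19 with proluciferin substrate. Reaction: NADPH regeneration, 37C, 1 h, after 10 min compound preincubation at room temperature. Readout: luminescence.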

[8] = target: Cytochrome P450 2C9 (Homo sapiens) (UniProt P11712); test: Cytochrome P450 Family 2 Subfamily C Member 9 (CYP2C9) small molecule antagonists: luciferase reporter qHTS assay (AID 1671198); also: nearly all actives have a fitted effect of over 50% in size; also: potency is read from the fitted curve at half-maximal effect
Procedure, shortened: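 Enzyme-substrate mix preincubated with compound 10 min at room temperature; reaction started with NADPH regeneration solution, 1 h 37C. Luminescent luciferin product read after 20 min detection reagent.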

[9] = target: Cytochrome P450 1A2 (Homo sapiens) (UniProt P05177); test: Cytochrome P450 Family 1 Subfamily A Member 2 (CYP1A2) small molecule antagonists: luciferase reporter qHTS assay (AID 1671199); also: nearly all actives have a fitted effect of over 50% in size; also: potency is read from the fitted curve at half-maximal effect
Procedure, shortened: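 Steps: enzyme-substrate mix dispensed; test compounds and furafylline control pinned in; 10 min room temperature; NADPH regeneration solution added, 1 h; reaction stopped with luciferin detection reagent; luminescence read after 20 min.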

[10] = target: Nuclear receptor subfamily 1 group I member 2 (Rattus norvegicus) (UniProt Q9R1A7); test: Rat pregnane X receptor (rPXR) activation by small molecules, qHTS assay (AID 1346983); details: rPXR luciferase reporter cells, One-Glo luminescence, 24 h; stronger effect = higher value; also: nearly all actives have a fitted effect of over 20% in size
Procedure, shortened: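 Luminescent readout (One-Glo luciferase, 30 min room temperature) followed 24 hr compound treatment at 37 C of rPXR cells plated 2,000 per well and preincubated 5hr; qHTS format with compounds delivered in DMSO.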

[11] = target: Nuclear receptor subfamily 1 group I member 2 (Homo sapiens) (UniProt O75469); test: CYP3A4 induction through human pregnane X receptor (PXR) by small molecules, qHTS assay (AID 1346984); also: nearly all actives have a fitted effect of over 40% in size; also: potency is read from the fitted curve at half-maximal effect
Procedure, shortened: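 Induction measured in HepG2-based DPX-2 cells co-expressing human PXR and a CYP3A4 promoter-driven luciferase. After a 24-hour compound exposure, cells received CYP3A4 luciferin substrate at 3uM final for 3 hours, and light output was then recorded.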

[12] = target: Nuclear receptor subfamily 1 group I member 2 (Homo sapiens) (UniProt O75469); test: Human pregnane X receptor (PXR) activation by small molecules, qHTS assay (AID 1346985); also: nearly all actives have a fitted effect of over 40% in size
Procedure, shortened: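 DPX-2 cells (HepG2 co-transfected with a PXR response element and a CYP3A4-promoter luciferase construct) were seeded at 2,000 per well, rested 5 hr at 37C, then exposed to DMSO-dissolved compounds for 24 hr. Activation was read as luciferase luminescence.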

[13] = target: Voltage-gated inwardly rectifying potassium channel KCNH2 (Homo sapiens) (UniProt Q12809); test: Human Ether-a-go-go-Related Gene (hERG) channel small molecule antagonists: fluorescence cell-based qHTS assay (AID 1671200);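 also: hERG-expressing U2OS cells given a thallium stimulus after FluxOR II dye loading; series mostly up to about 77 µM; nearly all actives have a fitted effect of over 50% in size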
Procedure, shortened: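 Measured: Tl+ flux via fluorescence (480/540 nm) in hERG-expressing U2OS cells after 1 h dye loading at room temperature.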

[14] = target: Cytochrome P450 3A4 (Homo sapiens) (UniProt P08684); test: Cytochrome P450 Family 3 Subfamily A Member 4 (CYP3A4) small molecule antagonists: luciferase reporter qHTS assay (AID 1671201)
Procedure, shortened: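 Setup: enzyme-substrate mix, compound pin transfer, 10 min RT. Reaction: NADPH regeneration solution, 1 h RT. Readout: detection reagent stops turnover, luminescence measured after 20 min, expressed in relative luminescence units.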

Sequence of Cytochrome P450 3A4 (Homo sapiens) (P08684 whole entry, looked up): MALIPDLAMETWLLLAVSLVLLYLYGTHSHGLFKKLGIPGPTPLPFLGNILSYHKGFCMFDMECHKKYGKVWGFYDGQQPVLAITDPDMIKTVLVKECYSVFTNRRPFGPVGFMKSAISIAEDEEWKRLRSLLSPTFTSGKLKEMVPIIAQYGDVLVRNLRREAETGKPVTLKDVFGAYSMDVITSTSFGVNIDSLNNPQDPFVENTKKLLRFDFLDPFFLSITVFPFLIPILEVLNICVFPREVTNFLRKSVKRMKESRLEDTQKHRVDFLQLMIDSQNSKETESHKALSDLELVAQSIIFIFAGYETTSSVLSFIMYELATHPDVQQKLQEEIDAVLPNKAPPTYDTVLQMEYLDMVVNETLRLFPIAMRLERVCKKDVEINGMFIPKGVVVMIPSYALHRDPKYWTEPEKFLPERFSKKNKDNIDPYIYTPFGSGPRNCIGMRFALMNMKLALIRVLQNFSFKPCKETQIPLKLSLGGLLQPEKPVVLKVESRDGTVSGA
Sequence of Voltage-gated inwardly rectifying potassium channel KCNH2 (Homo sapiens) (Q12809 whole entry, looked up): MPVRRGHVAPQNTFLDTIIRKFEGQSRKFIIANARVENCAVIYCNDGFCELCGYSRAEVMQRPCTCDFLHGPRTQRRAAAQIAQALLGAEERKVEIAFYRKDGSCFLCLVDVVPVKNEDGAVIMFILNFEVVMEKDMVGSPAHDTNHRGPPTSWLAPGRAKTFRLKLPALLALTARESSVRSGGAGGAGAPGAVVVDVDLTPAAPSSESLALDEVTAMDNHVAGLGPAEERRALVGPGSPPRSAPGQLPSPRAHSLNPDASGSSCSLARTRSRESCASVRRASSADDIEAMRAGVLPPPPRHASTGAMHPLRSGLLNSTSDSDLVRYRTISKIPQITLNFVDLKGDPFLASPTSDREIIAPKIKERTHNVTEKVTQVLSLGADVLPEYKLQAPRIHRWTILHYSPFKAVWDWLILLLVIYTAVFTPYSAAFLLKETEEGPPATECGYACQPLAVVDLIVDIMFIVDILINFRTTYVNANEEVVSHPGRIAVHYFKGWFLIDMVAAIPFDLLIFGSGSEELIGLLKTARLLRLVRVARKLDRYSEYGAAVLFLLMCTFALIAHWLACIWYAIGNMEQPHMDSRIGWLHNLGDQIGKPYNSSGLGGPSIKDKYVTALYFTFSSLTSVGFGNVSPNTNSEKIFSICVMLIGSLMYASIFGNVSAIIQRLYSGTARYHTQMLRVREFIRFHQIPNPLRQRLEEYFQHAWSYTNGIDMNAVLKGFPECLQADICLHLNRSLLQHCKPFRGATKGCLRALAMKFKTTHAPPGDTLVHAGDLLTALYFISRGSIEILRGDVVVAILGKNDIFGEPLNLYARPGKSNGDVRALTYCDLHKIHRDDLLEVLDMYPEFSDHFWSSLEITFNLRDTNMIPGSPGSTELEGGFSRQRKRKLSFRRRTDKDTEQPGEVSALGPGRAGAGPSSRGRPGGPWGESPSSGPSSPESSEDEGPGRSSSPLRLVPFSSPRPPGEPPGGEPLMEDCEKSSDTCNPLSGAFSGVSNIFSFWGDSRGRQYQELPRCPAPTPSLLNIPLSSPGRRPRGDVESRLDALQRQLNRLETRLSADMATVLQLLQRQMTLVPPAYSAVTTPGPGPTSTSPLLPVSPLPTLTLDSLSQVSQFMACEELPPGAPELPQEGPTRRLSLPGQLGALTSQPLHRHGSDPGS
Sequence of Cytochrome P450 2D6 (Homo sapiens) (P10635 whole entry, looked up): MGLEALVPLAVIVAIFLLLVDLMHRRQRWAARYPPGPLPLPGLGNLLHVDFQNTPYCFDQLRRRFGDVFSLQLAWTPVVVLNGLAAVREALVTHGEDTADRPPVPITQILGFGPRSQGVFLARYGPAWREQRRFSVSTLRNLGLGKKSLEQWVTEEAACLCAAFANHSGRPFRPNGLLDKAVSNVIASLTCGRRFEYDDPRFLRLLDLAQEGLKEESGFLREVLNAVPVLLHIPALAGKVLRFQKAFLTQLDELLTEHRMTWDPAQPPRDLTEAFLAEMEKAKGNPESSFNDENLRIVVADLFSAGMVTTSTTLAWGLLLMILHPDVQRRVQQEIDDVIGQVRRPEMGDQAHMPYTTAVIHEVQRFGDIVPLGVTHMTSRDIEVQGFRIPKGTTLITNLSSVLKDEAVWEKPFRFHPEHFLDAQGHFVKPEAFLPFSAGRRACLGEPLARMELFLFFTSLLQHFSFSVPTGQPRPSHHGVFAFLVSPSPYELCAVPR
Sequence of Cytochrome P450 1A2 (Homo sapiens) (P05177 whole entry, looked up): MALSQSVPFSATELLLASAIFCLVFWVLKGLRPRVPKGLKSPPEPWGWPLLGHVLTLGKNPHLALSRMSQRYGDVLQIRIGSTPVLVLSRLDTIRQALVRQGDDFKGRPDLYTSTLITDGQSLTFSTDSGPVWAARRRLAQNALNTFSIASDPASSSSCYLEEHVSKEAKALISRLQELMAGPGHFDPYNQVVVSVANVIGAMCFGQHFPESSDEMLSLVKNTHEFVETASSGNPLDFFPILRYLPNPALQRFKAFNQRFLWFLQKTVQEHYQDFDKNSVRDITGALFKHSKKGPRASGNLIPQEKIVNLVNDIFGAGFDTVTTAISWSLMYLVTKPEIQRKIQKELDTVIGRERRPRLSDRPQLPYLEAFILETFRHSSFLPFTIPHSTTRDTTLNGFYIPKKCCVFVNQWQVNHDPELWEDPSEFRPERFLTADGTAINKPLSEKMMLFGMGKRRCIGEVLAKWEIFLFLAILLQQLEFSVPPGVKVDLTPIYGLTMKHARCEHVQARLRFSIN
Sequence of Cytochrome P450 2C19 (Homo sapiens) (P33261 whole entry, looked up): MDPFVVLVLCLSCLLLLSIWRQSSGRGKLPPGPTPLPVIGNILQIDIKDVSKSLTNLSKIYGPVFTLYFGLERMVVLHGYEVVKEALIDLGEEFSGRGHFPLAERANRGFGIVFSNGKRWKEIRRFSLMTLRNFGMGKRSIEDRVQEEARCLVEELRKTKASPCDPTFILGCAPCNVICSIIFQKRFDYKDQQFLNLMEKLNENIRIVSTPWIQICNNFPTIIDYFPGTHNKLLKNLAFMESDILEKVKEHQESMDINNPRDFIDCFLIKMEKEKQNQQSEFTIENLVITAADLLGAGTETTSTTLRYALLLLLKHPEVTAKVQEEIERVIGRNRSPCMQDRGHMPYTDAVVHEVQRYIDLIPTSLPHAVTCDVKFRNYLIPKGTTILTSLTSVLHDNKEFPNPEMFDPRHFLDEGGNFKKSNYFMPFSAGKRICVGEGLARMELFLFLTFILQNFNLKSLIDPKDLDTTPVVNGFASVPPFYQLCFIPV
Sequence of Cytochrome P450 2C9 (Homo sapiens) (P11712 whole entry, looked up): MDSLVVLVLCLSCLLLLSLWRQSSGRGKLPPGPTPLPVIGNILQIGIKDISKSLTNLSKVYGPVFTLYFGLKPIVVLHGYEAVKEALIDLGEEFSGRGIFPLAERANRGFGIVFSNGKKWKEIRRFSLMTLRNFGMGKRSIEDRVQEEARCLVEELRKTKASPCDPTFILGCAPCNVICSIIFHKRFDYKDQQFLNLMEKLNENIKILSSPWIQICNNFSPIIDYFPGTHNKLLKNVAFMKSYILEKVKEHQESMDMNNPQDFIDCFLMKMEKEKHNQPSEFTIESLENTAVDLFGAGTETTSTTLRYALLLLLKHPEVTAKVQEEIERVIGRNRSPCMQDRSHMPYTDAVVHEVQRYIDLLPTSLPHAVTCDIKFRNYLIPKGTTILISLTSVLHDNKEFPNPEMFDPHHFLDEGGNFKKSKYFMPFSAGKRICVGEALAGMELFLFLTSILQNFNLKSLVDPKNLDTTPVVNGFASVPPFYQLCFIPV
Sequence of Nuclear receptor subfamily 1 group I member 2 (Rattus norvegicus) (Q9R1A7 whole entry, looked up): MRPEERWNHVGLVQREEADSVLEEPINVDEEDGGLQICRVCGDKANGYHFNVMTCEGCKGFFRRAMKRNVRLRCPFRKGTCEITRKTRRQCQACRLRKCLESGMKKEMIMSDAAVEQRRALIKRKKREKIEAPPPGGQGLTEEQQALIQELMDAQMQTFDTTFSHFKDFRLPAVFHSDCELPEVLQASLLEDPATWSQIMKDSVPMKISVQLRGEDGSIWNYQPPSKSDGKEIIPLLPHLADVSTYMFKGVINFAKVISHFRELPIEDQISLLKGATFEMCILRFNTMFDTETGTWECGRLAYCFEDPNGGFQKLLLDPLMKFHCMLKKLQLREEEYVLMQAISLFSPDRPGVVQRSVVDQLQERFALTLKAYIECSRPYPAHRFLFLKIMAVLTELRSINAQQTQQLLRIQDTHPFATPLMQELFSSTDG
Sequence of Nuclear receptor subfamily 1 group I member 2 (Homo sapiens) (O75469 whole entry, looked up): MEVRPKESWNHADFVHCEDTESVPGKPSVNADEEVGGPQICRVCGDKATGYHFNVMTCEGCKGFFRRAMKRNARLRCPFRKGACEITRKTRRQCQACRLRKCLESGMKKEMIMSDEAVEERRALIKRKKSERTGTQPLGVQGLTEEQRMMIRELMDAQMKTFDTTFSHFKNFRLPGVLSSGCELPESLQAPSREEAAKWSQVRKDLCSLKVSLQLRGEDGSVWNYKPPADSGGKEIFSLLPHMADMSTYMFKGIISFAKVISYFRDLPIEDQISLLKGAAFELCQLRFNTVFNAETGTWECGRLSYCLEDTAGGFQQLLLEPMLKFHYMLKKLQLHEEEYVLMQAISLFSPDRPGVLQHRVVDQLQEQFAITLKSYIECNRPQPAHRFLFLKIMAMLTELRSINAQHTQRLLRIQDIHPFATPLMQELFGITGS

## CCN1CCCC1CNC(=O)c1cc(S(=O)(=O)CC)c(N)cc1OC (centres undefined)
[1]
  Potency: inactive
[2]
  Potency: inactive
[3]
  Potency: inactive
[4]
  Potency: inactive
[5]
  Potency: inactive
[6]
  Potency: 9.77 µM (active)
[7]
  Potency: inactive
[8]
  Potency: inactive
[9]
  Potency: inactive

## O=C1NCC2(CCN(CCc3ccccc3)CC2)O1
[1]
  Potency: inactive
[2]
  Potency: inactive
[3]
  Potency: inactive
[4]
  Potency: inactive
[5]
  Potency: inactive
[10]
  max activation: -2.2% (inactive)
[11]
  Potency: inactive
[12]
  Potency: inactive
[6]
  Potency: 13.8 µM (active)
[7]
  Potency: inactive
[8]
  Potency: inactive
[9]
  Potency: inactive
[13]
  Potency: inactive
[14]
  Potency: inactive

## NCCCCCC(=O)O
[1]
  Potency: inactive
[2]
  Potency: inactive
[3]
  Potency: inactive
[4]
  Potency: inactive
[5]
  Potency: inactive
[10]
  max activation: 1.85% (inactive)
[11]
  Potency: inactive
[12]
  Potency: inactive
[6]
  Potency: inactive
[7]
  Potency: inactive
[8]
  Potency: inactive
[9]
  Potency: inactive
[13]
  Potency: inactive

## CC(=O)N[C@@H](CS)C(=O)O
[1]
  Potency: inactive
[2]
  Potency: inactive
[3]
  Potency: inactive
[4]
  Potency: inactive
[5]
  Potency: inactive
[10]
  max activation: -0.291% (inactive)
[11]
  Potency: inactive
[12]
  Potency: inactive
[6]
  Potency: inactive
[7]
  Potency: 56.3 µM (active) and inactive
[8]
  Potency: inactive
[9]
  Potency: inactive
[13]
  Potency: inactive

## O=S(=O)(O)c1ccc2nc(-c3ccccc3)[nH]c2c1
[1]
  Potency: inactive
[2]
  Potency: inactive
[3]
  Potency: inactive
[4]
  Potency: inactive
[5]
  Potency: inactive
[10]
  max activation: -3.42% (inactive)
[11]
  Potency: inactive
[12]
  Potency: inactive
[6]
  Potency: 21.4 µM (active) and 13.8 µM (active)
[7]
  Potency: 17 µM (active) and 9.77 µM (active)
[8]
  Potency: 33.9 µM (active) and 19.5 µM (active)
[9]
  Potency: 26.9 µM (active) and 19.5 µM (active)
[13]
  Potency: inactive

## CCCCCCC(O)CCCCCCCCCCC(=O)O (centres undefined)
[1]
  Potency: inactive
[2]
  Potency: inactive
[3]
  Potency: inactive
[4]
  Potency: inactive
[5]
  Potency: inactive
[6]
  Potency: inactive
[7]
  Potency: inactive
[8]
  Potency: inactive
[9]
  Potency: inactive
[13]
  Potency: inactive

## CCn1cc(C(=O)O)c(=O)c2cc(F)c(N3CCNC(C)C3)c(F)c21 (centres undefined)
[1]
  Potency: inactive
[2]
  Potency: inactive
[3]
  Potency: inactive
[4]
  Potency: inactive
[5]
  Potency: inactive
[10]
  max activation: -0.533% (inactive)
[11]
  Potency: inactive
[12]
  Potency: inactive
[6]
  Potency: inactive
[8]
  Potency: inactive
[9]
  Potency: inactive
[14]
  Potency: inactive

## CCOc1ccccc1C(N)=O
[1]
  Potency: inactive
[2]
  Potency: inactive
[3]
  Potency: inactive
[4]
  Potency: inactive
[5]
  Potency: inactive
[10]
  max activation: -0.87% (inactive)
[11]
  Potency: inactive
[12]
  Potency: inactive
[6]
  Potency: inactive
[7]
  Potency: 20 µM (active) and inactive
[8]
  Potency: inactive
[9]
  Potency: 31.8 µM (active) and 17.4 µM (active)
[13]
  Potency: inactive

## Cc1ccc(-c2cc(C(F)(F)F)nn2-c2ccc(S(N)(=O)=O)cc2)cc1
[1]
  Potency: 54.3 µM (active)
[2]
  Potency: 48.4 µM (active) and 61.1 µM (active)
[3]
  Potency: inactive
[4]
  Potency: 60.9 µM (active) and 61.1 µM (active) and inactive
[5]
  Potency: 10.8 µM (active) and 5.45 µM (active) and 13.3 µM (active)
[10]
  max activation: 0.916% (inactive)
[11]
  Potency: 14.1 µM (active)
[6]
  Potency: 998 nM (active) and 35.6 µM (active) and 15.5 µM (active)
[7]
  Potency: 28.1 µM (active) and 50.2 µM (active)
[8]
  Potency: 12.6 µM (active) and 11.2 µM (active) and 8.71 µM (active)
[9]
  Potency: inactive

## Cc1c2oc3c(C)ccc(C(=O)N[C@@H]4C(=O)N[C@H](C(C)C)C(=O)N5CCC[C@H]5C(=O)N(C)CC(=O)N(C)[C@@H](C(C)C)C(=O)O[C@@H]4C)c3nc-2c(C(=O)N[C@@H]2C(=O)N[C@H](C(C)C)C(=O)N3CCC[C@H]3C(=O)N(C)CC(=O)N(C)[C@@H](C(C)C)C(=O)O[C@@H]2C)c(N)c1=O (I: T[dV]P[Sar][NMeV] / II: T[dV]P[Sar][NMeV]; ester I:1-I:C, II:1-II:C; linker I:N-II:N via Actinocin(9to1))
[1]
  Potency: 13.3 nM (active) and 18.8 nM (active)
[2]
  Potency: 375 nM (active) and 188 nM (active)
[3]
  Potency: 188 nM (active) and 335 nM (active)
[4]
  Potency: 29.8 µM (active) and 15 µM (active)
[5]
  Potency: inactive
[11]
  Potency: inactive
[12]
  Potency: inactive
[6]
  Potency: inactive
[7]
  Potency: inactive
[8]
  Potency: inactive
[9]
  Potency: inactive
[13]
  Potency: inactive
[14]
  Potency: inactive

## CC(C)CCOC(=O)c1ccc(N(C)C)cc1
[1]
  Potency: inactive
[2]
  Potency: inactive
[3]
  Potency: inactive
[4]
  Potency: inactive
[5]
  Potency: inactive
[11]
  Potency: inactive
[12]
  Potency: inactive
[6]
  Potency: inactive
[7]
  Potency: 4.9 µM (active)
[8]
  Potency: 8.71 µM (active)
[9]
  Potency: 2.88 µM (active)
[13]
  Potency: inactive
[14]
  Potency: inactive

## OCCOCCN1CCN(C(c2ccccc2)c2ccc(Cl)cc2)CC1 (centres undefined)
[1]
  Potency: 53.8 µM (active) and inactive
[2]
  Potency: 53.8 µM (active) and inactive
[3]
  Potency: inactive
[4]
  Potency: 21.4 µM (active) and inactive
[5]
  Potency: 8.52 µM (active) and inactive

## C#CC(C)(CC)OC(=O)c1ccccc1C(=O)O (centres undefined)
[1]
  Potency: inactive
[2]
  Potency: inactive
[3]
  Potency: inactive
[4]
  Potency: inactive
[5]
  Potency: inactive
[6]
  Potency: inactive
[7]
  Potency: inactive
[8]
  Potency: inactive
[9]
  Potency: inactive
[13]
  Potency: inactive

## CC(=O)CC(C)=O
[1]
  Potency: inactive
[2]
  Potency: inactive
[3]
  Potency: inactive
[4]
  Potency: inactive
[5]
  Potency: inactive
[6]
  Potency: inactive
[7]
  Potency: inactive
[8]
  Potency: inactive
[9]
  Potency: inactive
[13]
  Potency: inactive
